Data as given in PubChem BioAssay AID504577 (NMMLSC, 2011).
In all, about 350,000 compounds went through this assay and about 1,300 (0.37%) were called active. The list comes from a sample in which actives are over-represented; it also holds similar structures and randomly drawn compounds. Values without a mark were called inactive. Rule as the data show it: active = response mostly above about 7.3% (no sharp cut-off); inactive = mostly below about 5.4%.

Assay: yeast vacuolar ATPase proton transport modulators – pHLuorin cytosolic pH fluorescence, primary screen (AID 504577)
Conditions: S. cerevisiae, at 10 µM, active compounds read high

Question: With CC(C)(C)OC(=O)N1CCC(C(=O)NNC(=O)c2ccc(Cl)cc2Cl)CC1 as the compound, how does the response read?
Answer: 1.22%

Question: Which response does the source give for N#CC(C(N)=O)=C1CCC2(CC1)OCCCCO2 here?
Answer: 18.9% (active)

Question: For COCCNc1nc2nonc2nc1N(C)Cc1ccc(C)cc1, which response is on record?
Answer: -1.45%

Question: Which response does the source give for O=C(COC(=O)CCCNC(=O)c1ccc(Cl)cc1)Nc1cc(Cl)ccc1Cl here?
Answer: -2.06%

Question: Which response does the source give for NC(CSC1(c2ccccc2)c2ccccc2-c2ccccc21)C(=O)O (stereo not drawn) here?
Answer: -2.21%

Question: With O=C(CCCN1C(=O)c2ccccc2C1=O)Oc1ccc(Cl)cc1 as the compound, how does the response read?
Answer: 8.16%

Question: Which response does the source give for CC1CCCCN1S(=O)(=O)c1ccc(S(=O)(=O)N(CC(=O)Nc2ccccc2)Cc2cccs2)cc1 (stereo not drawn) here?
Answer: 2.49%

Question: For COC(=O)Nc1ccc(S(=O)(=O)Nc2cc(OC)nc(OC)n2)cc1, which response is on record?
Answer: 4.02%

Question: For Cc1ccc(S(=O)(=O)Nc2ccc3c(c2)C(=O)N([C@H](C)CO)C[C@@H](C)[C@@H](CN(C)C(=O)Nc2cccc4ccccc24)O3)cc1, which response is on record?
Answer: -0.92%

Question: With CCN(Cc1ccccc1)C(=O)Cc1ccc(OC)c(S(=O)(=O)N2CCOCC2)c1 as the compound, how does the response read?
Answer: -1.28%

Question: Which response does the source give for Cc1ccnc(SCC(=O)Nc2cccc(S(=O)(=O)N3CCOCC3)c2)n1 here?
Answer: 12.9% (active)

Question: For COc1ccccc1C(=O)NCC(=O)OCC(=O)Nc1nnc(-c2ccccc2)o1, which response is on record?
Answer: -1.03%

Question: Which response does the source give for O=C(COc1ncnc2c(Cl)cc(Cl)cc12)N1CCN(S(=O)(=O)c2ccccc2)CC1 here?
Answer: 2.02%

Question: Which response does the source give for Cc1ccccc1CS(=O)(=O)CC1(O)CCN(C(=O)c2cccc(C(F)(F)F)c2)CC1 here?
Answer: -0.64%

Question: Which response does the source give for CCCc1cc(=O)[nH]c(SCc2cc(=O)oc3c(C)c(C)ccc23)n1 here?
Answer: -2.17%

Question: Which response does the source give for Nn1c(SCc2ccccc2)nnc1C1CCCCC1 here?
Answer: -2.46%

Question: For Cc1c(Cl)cccc1NC(=O)[C@@]1(CC(=O)O)CC(/C=C/c2ccccc2)=NO1, which response is on record?
Answer: -1.98%

Question: With COc1cccc(OC)c1C(=O)N1CCN(Cc2ccccc2F)CC1 as the compound, how does the response read?
Answer: 0.6%

Question: Which response does the source give for CCCc1nnc(NC(=O)c2cc(OC)cc(OC)c2)s1 here?
Answer: 12.9% (active)

Question: Which response does the source give for CC(C)[C@@H](C(=O)O)N(Cc1cccc(CN([C@H](C(=O)O)C(C)C)S(C)(=O)=O)c1)S(C)(=O)=O here?
Answer: 2.56%

Question: With CC(=O)Nc1cccc(C(=O)OCC(=O)Nc2nnc(-c3ccccc3)o2)c1 as the compound, how does the response read?
Answer: -2.25%

Question: With COc1ccccc1CNC(=O)COC(=O)c1cccs1 as the compound, how does the response read?
Answer: -4.49%

Question: For COc1ccc(C(CNC(=O)c2ccc(OCc3cscn3)cc2)N2CCCC2)cc1 (stereo not drawn), which response is on record?
Answer: 2.42%

Question: Which response does the source give for CCOc1ccc(C(=O)CCC(=O)Nc2ccncc2)cc1 here?
Answer: 1.62%

Question: For CN(C)S(=O)(=O)c1cc(C(=O)Nc2ccn(C)n2)c(Cl)cc1Cl, which response is on record?
Answer: -0.21%

Question: With COc1ccc(NC(=O)CSc2ncnc3[nH]ncc23)cc1 as the compound, how does the response read?
Answer: 8.67%

Question: With Cc1cc(C(C)(C)C)cc(S(=O)(=O)Nc2ccc(C(=O)O)cc2)c1C as the compound, how does the response read?
Answer: -1.72%

Question: Which response does the source give for COc1ccccc1C(=O)N1C(CC(=O)Nc2ccccc2C)C(=O)NC2CCCCC21 (stereo not drawn) here?
Answer: 9.51%

Question: For Cc1ccc(C(=O)Nc2nc3ccc(Cl)cc3s2)o1, which response is on record?
Answer: 20.1% (active)

Question: With O=S(=O)(c1ccc(-c2ccno2)s1)N1CCCCC1 as the compound, how does the response read?
Answer: 9.43% (active)

Question: Which response does the source give for O=C(CC(n1cncn1)C(Cl)(Cl)Cl)c1ccc([N+](=O)[O-])cc1 (stereo not drawn) here?
Answer: 4.51%

Question: With Cc1ccc(C2=NN(C)c3nc4ccccc4n3C2)cc1 as the compound, how does the response read?
Answer: 0.17%

Question: With COc1ccc(CN2CCCC(C(=O)c3ccc(Cl)cc3)C2)cc1Cn1cncn1 (stereo not drawn) as the compound, how does the response read?
Answer: -2.81%

Question: For CC1=NN(c2ccc(Cl)c(C(=O)O)c2)C(=O)/C1=C/c1ccc(-c2ccccc2[N+](=O)[O-])o1, which response is on record?
Answer: 240% (active)

Question: Which response does the source give for CCOC(CNC(=O)C1CCN(S(=O)(=O)c2ccc3nc4c(c(C(=O)O)c3c2)CC(C)CC4)CC1)OCC (stereo not drawn) here?
Answer: -5.48%

Question: For CCOC(=O)N1CCN(C(=O)Cn2cnc3ccccc3c2=O)CC1, which response is on record?
Answer: 1.97%

Question: With COc1ccc2c(c1)cc1n2CCN=C1NN as the compound, how does the response read?
Answer: -2.41%

Question: For COc1ccc(N2CCN(C(=O)CNC(=O)c3ccc(C(C)(C)C)cc3)CC2)cc1, which response is on record?
Answer: 13.9% (active)

Question: Which response does the source give for CCOC(=O)N1CCN(CC(=O)n2c(C)c(C)c3ccccc32)CC1 here?
Answer: 12.8% (active)

Question: For COc1ccc(N2C(=O)C(CC(=O)Nc3ccc(F)cc3)N(CCc3cccs3)C2=O)cc1 (stereo not drawn), which response is on record?
Answer: -0.54%

Question: For COc1ccc(N2C(=O)C(CC(=O)Nc3ccccc3)N(Cc3ccc(OC)c(OC)c3)C2=O)cc1 (stereo not drawn), which response is on record?
Answer: 0.01%

Question: With C=CCOC(=O)N1CCC2CC1c1cc(-c3ccc(OC)cc3)ccc12 (stereo not drawn) as the compound, how does the response read?
Answer: -1.16%

Question: With O=C(C1=C[C@H](c2ccc(C(F)(F)F)cc2)C[C@H](OCc2ccc(CO)cc2)O1)N1CCN(Cc2ccccc2)CC1 as the compound, how does the response read?
Answer: 3.16%

Question: For CC1CCCCN1S(=O)(=O)c1ccc(C(=O)Nc2nnc(-c3cccs3)o2)cc1 (stereo not drawn), which response is on record?
Answer: 11.2% (active)

Question: With COc1ccccc1CNC(=O)COC(=O)c1sc(C)nc1C as the compound, how does the response read?
Answer: 9.53% (active)

Question: For CCc1ccc(CNC(=O)CCc2nc(-c3cccs3)no2)cc1, which response is on record?
Answer: 10.8% (active)

Question: For CCOC(=O)N1CCN(C(=O)c2n[nH]c(=O)c3ccccc23)CC1, which response is on record?
Answer: -1.18%

Question: For CCOc1ccc(C(=O)CCC(=O)NC2=NCCS2)cc1, which response is on record?
Answer: 13.1% (active)

Question: Which response does the source give for Cc1cccc(CSc2nc3c(c(=O)n2C)SCC3)c1 here?
Answer: 2.48%

Question: With O=C(NC1CCN(Cc2ccccc2)CC1)c1ccc(Oc2cc(Cl)cc(Cl)c2)o1 as the compound, how does the response read?
Answer: 0.98%

Question: With S=c1nccc(-c2cc(Cl)sc2Cl)[nH]1 as the compound, how does the response read?
Answer: -0.72%

Question: Which response does the source give for C/C(=C/c1ccccc1)C(=O)N1CCN(c2ccccc2)CC1 here?
Answer: 1.8%

Question: For CNC(=O)c1csc(-c2ccccc2)n1, which response is on record?
Answer: -0.68%

Question: With COC(=O)c1ccccc1NC(=O)C1CCN(C(=O)N2CCOc3ccccc32)CC1 as the compound, how does the response read?
Answer: 4.95%

Question: Which response does the source give for Cc1cc(=O)[nH]c(SCc2ccc(Cl)cc2)n1 here?
Answer: -0.98%

Question: Which response does the source give for COc1ccc(OCCn2ccnc2C)cc1 here?
Answer: 1.9%

Question: For CC(C)(C)C(=O)COC(=O)c1cc(S(=O)(=O)N2CCCCC2)ccc1N1CCOCC1, which response is on record?
Answer: 5.71%

Question: Which response does the source give for COc1ccc(Cc2nnc(NC(=O)c3cc(OC)c(OC)c(OC)c3)s2)cc1OC here?
Answer: -0.03%
